Screening results from PubChem BioAssay.
The sample as a whole holds a higher share of hits than the screen did.
Tg IFNy HTS: inhibitors of Toxoplasma gondii growth with IFN-gamma. 3.8% of 69,000 active. Toxoplasma gondii growth in IFN-gamma-treated host cells; stronger effect = lower value. activity change, negative = inhibition, % (no concentration beside the values); in the data active means activity change below about -70%, passing the limit was not always enough;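 further: host cells are HeLa cells infected with Toxoplasma gondii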
The depositor's hits bear a star; i = inactive; ! = repeats disagree.

SMILES	Tg IFNy HTS
Cc1ccc(Sc2ccc(NC(=O)Nc3ccc(OC(F)(F)F)cc3)cn2)cc1	-67
CCOc1ccc(-c2nc(CN(c3ccc(OCC)cc3)S(=O)(=O)c3ccccc3)c(C)o2)cc1	18
c1cncc(CN(CCCN2CCOCC2)Cc2ccnc(N3CCSCC3)n2)c1	-17
O=C(CN1CCCC1Cn1cccn1)Nc1nc2c(s1)CCCC2 (centres undefined)	-78*
CCO[C@H]1CC[C@@H]2[C@@H]1OCCN2C(=O)c1cc2cc(Cl)ccc2o1	0
CCOc1ccccc1CN(C)Cc1cc(-c2ccncc2)no1	21
O=C(Nc1cccc(Cl)c1)c1ccccn1	221
N#Cc1cccc(NC(=O)Cn2c(=O)cc(C(=O)N3CCOCC3)c3ccccc32)c1	5
c1ccc(-c2ncn(Cc3cn[nH]c3-c3ccccc3)c2-c2cnc[nH]2)cc1	-10
O=C(NCCc1csc(-c2cccc(F)c2)n1)C(=O)Nc1ccccc1	-34
Cn1cnc2c1C(C(=O)N1CCCC(O)C1)N(Cc1ccccc1)CC2 (centres undefined)	-7
C=C(C)[C@@H]1CC[C@]2(C(=O)O)CC[C@]3(C)[C@H](CC[C@@H]4[C@@]5(C)CC[C@H](OC(=O)CC(C)(C)C(=O)O)C(C)(C)[C@@H]5CC[C@]43C)[C@@H]12	-73*
CCc1oc(C(=O)N(C)Cc2n[nH]c3c2CCC3)cc1CN1CCCC1	-6
Cc1ccc(NC(=O)CC(=O)NCc2ccc(CN3CCCC3)cc2)cc1	-21
CN(C)C(=O)Nc1cccc(-c2ccc(N(C)C)cc2)c1	32
Cc1nc(CN2CCC3(CCN(C(=O)c4cccn4C)C3)C2=O)cs1 (centres undefined)	88
Cc1ccc(-c2nc(CNS(=O)(=O)c3ccc(C(C)C)cc3)c(C)o2)cc1	-105*
Cc1ccc(NC(=O)CN2CCC3(CC2)N=C(c2ccc(Cl)cc2)C(=O)N3)cc1C	57
COC(=O)c1ccc(NC(=O)c2ccccc2SC)cc1	92
CCn1cc(C(CNC(=O)Nc2cccc(SC)c2)c2cccnc2)c2ccccc21 (centres undefined)	-111*
COc1cccc(CCc2nnc(NC(=O)c3nc(C)n(-c4ccccc4)n3)s2)c1	-18
COc1cccc(NC(=O)Nc2ccc3c(c2)C(=O)N(C)C[C@@H](OC)[C@H](C)CN[C@@H](C)CO3)c1	-34
COc1ccc(OC)c(-n2c(/C=C/c3ccc4c(c3)OCO4)nc3ccccc3c2=O)c1	19
Cc1ccc2c(c1)NC1(CCN(C(=O)CCc3ccccc3)CC1)c1cccn1-2	5
CN(C)CCN1C(=O)CC2C1CCN2C(=O)c1ccc[nH]1 (centres undefined)	4
SMILES	Tg IFNy HTS
CSc1cccc(NC(=O)c2nc(Nc3cccc(C)c3)c3ccccc3n2)c1	-82*
c1ccc(-c2nc3c(c(N4CCCC(Cn5ccnc5)C4)n2)CCNC3)cc1 (centres undefined)	-41
COc1cccc(CNc2nc(-c3nnc(-c4cccc(Cl)c4)o3)nc3ccccc23)c1	-86*
O=C(c1ccc(F)cc1)N1CCc2c([nH]c3ccccc23)C1c1cccnc1 (centres undefined)	-47
O=C(c1ccncc1)N1CCC2(C1)c1ccccc1S(=O)(=O)N2Cc1ccc(F)cc1 (centres undefined)	11
CC(C)(C)C1CCc2[nH]nc(C(=O)Nc3ccccc3OCc3ccccn3)c2C1 (centres undefined)	-79*
Cc1cnc(CNC(=O)c2c(=O)c3ccc(N4CCCN(C)CC4)nc3n3c2sc2ccccc23)cn1	-81*
COc1cccc(C(=O)N2CCc3c([nH]c4ccccc34)C2c2ccc(C)cc2)c1 (centres undefined)	-126*
O=c1c(N2CCN(S(=O)(=O)c3ccc(Cl)cc3)CC2)coc2ccccc12	-22
CC(C)COC(=O)c1nc(Cl)c(Cl)c(N)c1Cl	-96*
Cc1cccc(NC(=O)Cn2ncc3c(N4CCC(C)CC4)ncnc32)c1C	30
COc1ccc(Oc2ccc(C(=O)NCCc3ccccn3)cc2)cc1	-54
C=CCOC[C@H]1CCC2C(CCN2C(=O)c2ccc3c(c2)OCO3)O1 (some centres undefined)	-3
CN1CCCn2nc(C(=O)N3CCN(CC4CCCO4)CC3)cc2C1 (centres undefined)	-3
CCCc1cc(C(=O)Nc2cnn(Cc3ccc(F)cc3)c2)n[nH]1	-90*
O=C(NC1CC(=O)N(Cc2ccccc2)C1)c1cccc2ccnn12 (centres undefined)	16
CCOc1ccc(-n2cnnc2)cc1-n1cccc1	-74*
C=CCN1CCO[C@H]2CN(S(=O)(=O)c3cccs3)CC[C@@H]2C1	-9
Fc1ccc(CSc2nc(Nc3ccc(F)c(F)c3)c3ccccc3n2)cc1	-80*
NC(=O)N1Cc2nccn2CC(Cn2ncccc2=O)C1 (centres undefined)	-10
Cc1ccccc1C(=O)NCCc1csc(-c2ccc(Cl)cc2)n1	-32
COC(=O)c1cc(C)nc2c1c(=O)n(Cc1nc(-c3cccc(C)c3)oc1C)c(=O)n2C	-9
COc1cc(NC(=O)Cn2ncc3c(N4CCCC4)ncnc32)cc(OC)c1OC	15
Cc1c(C#N)c(Sc2ccccc2NS(=O)(=O)c2ccccc2)nc2ccccc12	12
CCOC(=O)c1nc(N(CC)c2ccccc2)c2ccccc2n1	14
SMILES	Tg IFNy HTS
Cc1cnn(Cc2nc(-c3ccc(NC(=O)c4ccccc4)cc3)oc2C)c1	-38
CCOCC1CCC2(CCN(C(=O)C3CC=CC3)CC2)N1C (centres undefined)	-39
CCC(C)NC(=O)c1ccc(-c2nc(CN3CCN(c4ccccc4)CC3)c(C)o2)cc1 (centres undefined)	5
CN(Cc1nc2ccc(F)cc2[nH]1)C1CCN(C(=O)c2ccccc2)CC1	0
CC(C)Oc1ccc(CNC(=O)c2nc(Nc3ccccc3)c3ccccc3n2)cc1	-11
CCOc1ccccc1-c1nc(Cn2c(=O)c3c(C(=O)OC)cc(C)nc3n(C)c2=O)c(C)o1	4
Cc1cccc(-c2noc(-c3ccc(N4CCC(N5CCCCC5)CC4)nc3)n2)c1	11
Cc1ccc(-c2csc(-c3cnccn3)n2)c(C)c1	-9
Nc1ccc2ncnc(NCCc3ccc(Oc4ccccc4)cc3)c2c1	-71*
CN(C)C(=O)COCC1CN(S(C)(=O)=O)Cc2nnn(C)c21 (centres undefined)	-53
COc1ccc(OCC(=O)N2CCC3(CC2)Nc2cc(OC)ccc2-n2cccc23)cc1	18
CN1CCN2C[C@@H](NC(=O)Cc3cc4c(cc3Cl)OCCO4)C[C@H]2C1	0
O=c1cc(Cn2ccnc2)nc2n1CCCN(Cc1cccs1)C2	-3
CCOc1cccc(CC(=O)N2CCc3c([nH]c4ccccc34)C2c2ccc(Cl)cc2)c1OCC (centres undefined)	-29
COc1ccc(-c2ncc(Cl)cn2)c2ccc(C)nc12	-38
CCOC(=O)c1c[nH]c2ccc(OC)cc2c1=O	-88*
CCOC(=O)c1cccnc1N1CCCC(N2CCOCC2)C1 (centres undefined)	0
Cc1[nH]c2ccccc2c1C(=O)CSc1nc2ccccc2o1	-39
Cn1cnc(C(=O)N2CCC3(CCC(=O)NC3)CC2)c1	4
CS(=O)(=O)N1CCCCC1c1ccnc(Nc2ccccn2)n1 (centres undefined)	-11
CNc1cc(-c2ccccc2OCCn2ccnc2)c2cc[nH]c2n1	4
O=C(Nc1ccccc1F)c1cc2c(s1)CCN2C(=O)C1CC1	i
CCc1nc(CN(C)C(=O)c2cc(Cn3ccc4ccccc43)[nH]n2)no1	12
CN(CCn1cccn1)c1nccc(N2CCC(O)CC2)n1	2
